The values that follow come from PubChem BioAssay AID2315 (National Center for Advancing Translational Sciences (NCATS), 2010).

“And” between values parts separate entries of the source, which are not always exact repeats. Equal values may be shown once. The campaign covered roughly 290,000 compounds. About 27,000 (9.3%) were called active. Shown is part of a subset that was picked to be rich in actives. Unmarked numbers belong to inactive results. Cut-off read from the data, not from the text of the source: active = inhibition mostly above about 28% (no sharp cut-off); inactive = mostly below about 43%.

The assay is described as follows: A qHTS for Small Molecule Inhibitors of Shiga Toxin. For inhibition: 0% is about no effect. The following applies: Vero cells, Shiga toxin protein synthesis inhibition reporter; at 38.7 µM, hits give high values. In general terms: qHTS replaces the single test concentration by a dilution series.
On to `CC1CN/C(=C\C(=O)c2ccc(Br)cc2)C(=O)N1` (stereo unspecified), for which the inhibition was 67.3% (active).

`COc1ccc(CC(=O)N/N=C/c2cc([N+](=O)[O-])cc(Br)c2O)cc1`: the inhibition was -3.43%.

With `O=C(CCCc1ccccc1)NCc1ccccc1`, the inhibition was 39.1% (active).

For `Cc1ccc2cc(CCNC(=O)c3c(-c4ccccc4Cl)noc3C)c(=O)[nH]c2c1`, the inhibition is -3.3%.

Regarding `COc1ccccc1CNS(=O)(=O)c1ccc2c(c1)NC(=O)CS2`, the inhibition was 17.1%.

Turning to `O=C(N=C1SC2CS(=O)(=O)CC2N1c1cc(Cl)ccc1Cl)C1CC1` (stereo unspecified), the inhibition is -4.57%.

For the compound `Cn1c(=O)[nH]c(=O)c2c1nc(N1CCN(C(c3ccccc3)c3ccccc3)CC1)n2CCO`, the inhibition was -11.3%.

On to `CC(C)(C)NC(=O)NC(=O)COC(=O)CCC1CCCCC1`, for which the inhibition is -9.95%.

For `COc1ccc(-c2c(-c3ccc(OC)cc3O)nc(C)nc2C(F)(F)F)cc1`, the inhibition is 2.92%.

Regarding `COc1ccc(-c2csc(NC3OC(=O)c4ccccc43)n2)cc1` (stereo unspecified), the inhibition was 41.6% (active).

Consider `O=C(NCCS(=O)(=O)N1CCN(c2ccccc2F)CC1)c1ccc(Br)o1`, for which the inhibition was -0.576%.

With `CCOC(=O)N1CCN(C(=O)COCc2cc(-c3ccc4c(c3)OCO4)on2)CC1`, the inhibition is -7.65%.

`O=C(Nc1ccc(Cl)cn1)c1ccc2c(c1)OCCO2`: the inhibition was 32.4%.

Regarding `O=C(CSc1ccc(-c2ccco2)nn1)Nc1cccc(F)c1`, the inhibition is 38.8%.

For the compound `O=C(Nc1cccc2cccnc12)C(F)(F)F`, the inhibition is -8.11%.

Consider `Cc1ccc2c(C)c(C(=O)N3CCC(N4CCC(C(=O)NC5CC5)CC4)CC3)oc2c1`, for which the inhibition was -13.3%.

As for `CC(=O)Oc1cccc(N2C(=O)C3CC=C(Cl)CC3C2=O)c1` (stereo unspecified), the inhibition was -2.36%.

Take `O=C(CCS(=O)(=O)c1ccccc1)Nc1nc2c(s1)CCCC2`: the inhibition was 20.4%.

As to `COc1ccc(C2CC(c3ccccc3)=NN2C(=O)CSc2nccc(=O)[nH]2)cc1` (stereo unspecified), the inhibition was 50.8% (active).

As to `CCC(C)NC(=O)C1c2ccccc2C(=O)N1Cc1ccccc1` (stereo unspecified), the inhibition is -8.49%.

As for `CCC(NC(=O)c1ccccc1NC(=O)c1ccccc1)C(=O)NNC(=O)CSc1nc2ccccc2o1` (stereo unspecified), the inhibition was 23.3% (active).

With `CCOC(=O)c1cccc(NC(=O)C2CCN(c3ncnc4c3nc3n4CCCCC3)CC2)c1`, the inhibition is 10.8%.

Regarding `Cn1c(CCN2CCCC2)nc2cc(NS(=O)(=O)c3ccccc3)ccc21`, the inhibition was 0.447%.

For `Cc1ccc(C)c(N2CCN(C(=O)CCCCCn3c(=S)[nH]c4ccc(N5CCOCC5)cc4c3=O)CC2)c1`, the inhibition is 1.81%.

Turning to `C=CCOc1ccc(/C=C/C(=O)OCC(=O)NC2CCCCCC2)cc1`, the inhibition is 1.6%.

As to `COc1ccc(S(=O)(=O)Nc2ccc(O)c(Sc3nc4ccccc4s3)c2)cc1`, the inhibition is -14.7%.

As to `CC(C)(CCl)C(=O)Nc1ccc(Sc2ccc(F)cc2)cc1`, the inhibition is 83% (active).

With `CCOc1ccc(N/C(N)=N/c2nc(C)c(C)c(=O)[nH]2)cc1`, the inhibition was 0.318%.

With `C/C=C(/C)C(=O)O[C@@H]1c2cc3c(c4c2[C@@]2(CO4)C(=O)C(OC)=C(OC)C=C2C[C@@H](C)[C@H]1C)OCO3`, the inhibition is -12.4%.

For `COc1cc(OC)c2c(c1C(CCN1CCCCC1)c1ccc(N(C)C)cc1)OC(=O)CC2c1ccc(N(C)C)cc1` (stereo unspecified), the inhibition was -7.65%.

Take `CCOC(=O)c1c(NC(=O)c2ccc(N3CCOCC3)c([N+](=O)[O-])c2)sc(C)c1C`: the inhibition was 9.37%.

On to `COC(=O)[C@@H](NC(=O)Nc1cc(Cl)ccc1C)C(C)C`, for which the inhibition was 8.66%.

With `COc1ccc(NC(=O)c2sccc2SCC#N)cc1`, the inhibition is 52.8% (active).

For `CSc1nc(O)c(Cc2ccccc2)c(=O)[nH]1`, the inhibition was 13.7%.

In the case of `Cc1nnc(N/N=C/c2cccs2)[nH]c1=O`, the inhibition was 3.51%.

Regarding `COc1ccc(NC(=O)CCN2C(=O)/C(=C/c3ccc4c(c3)OCO4)SC2=S)cc1`, the inhibition was -2.97%.

For the compound `CC(=O)N1c2ccc(S(=O)(=O)N3CCC(C(=O)NC4CCCCC4C)CC3)cc2CC1C` (stereo unspecified), the inhibition is -11.2%.

With `COc1ccc(Nc2nc(N)nc(CSC(=S)N3CCC(C)CC3)n2)cc1`, the inhibition is 76.8% (active).

As to `FC(F)(F)c1nnc2ccc(N3CCN(c4ccccc4)CC3)nn12`, the inhibition is -8.76%.

`CCCn1nnc(NC(=O)COc2ccc(CC)cc2)n1`: the inhibition was 3.59%.

With `COc1cc(C)cc(CN2CCC(Cc3ccccc3)CC2)c1O`, the inhibition is -4.61%.

For the compound `COc1ccc(-c2cn[nH]c2-c2ccc(OC)cc2)cc1`, the inhibition was -4.19%.

For the compound `Cc1ccc(CC2(O)CCN(CCOc3ccc(O)cc3)CC2)cc1`, the inhibition was -5.63%.

Regarding `O=C(O)CN1c2cccc3cccc(c23)S1(=O)=O`, the inhibition was -1.09%.

Take `O=C(Nc1cccc(Cl)c1)Nc1nnc(-c2ccccc2)o1`: the inhibition is -12.3%.

Take `Cc1cc(C)nc(NC(=O)/C=C/c2ccc(Cl)cc2)n1`: the inhibition is 41.9%.

For the compound `COc1ccc(/C=N/Nc2ccccc2C(=O)O)cc1`, the inhibition is 31.8% (active).

For `Cc1nc2ccccc2n1CC(O)c1ccccc1` (stereo unspecified), the inhibition is -2.2%.

As for `CN(CCNC(=O)c1cc2c(-c3ccccc3F)nn(C)c2s1)C1CCCCC1`, the inhibition was -4.2%.

For `CCCCCc1c(C)nc(N2CCN(Cc3ccc4c(c3)OCO4)CC2)[nH]c1=O`, the inhibition is 7.82%.

As to `C/C(=N\Nc1nc(Nc2ccccc2)nc(N2CCOCC2)n1)c1cccs1`, the inhibition was -5.79%.

`COc1ccc(O[C@H]2C=C[C@@H](c3ccccc3)O[C@@H]2CO/N=C/C[C@@H]2C=C[C@H](OC(C)=O)[C@@H](COC(C)=O)O2)cc1`: the inhibition is 16.1%.

Consider `COCC1CCN(C(=O)C2CCC(=O)N(CC3CCCCC3)C2)CC1` (stereo unspecified), for which the inhibition is 19.8%.

`Cc1ccccc1NC(=O)Cn1cc(C(=O)C2CC2)c2ccccc21`: the inhibition is 14.9%.

For the compound `CCc1ccc(CN(C)C(=O)C2CCC(=O)N(Cc3cccc(OC)c3)C2)nc1` (stereo unspecified), the inhibition is 22.8%.

On to `CC(C)C[C@@H](CO)N1CCN(Cc2ccc(O)cc2)CCC1=O`, for which the inhibition was 7.05%.

As to `O=c1[nH]c(=O)n(Cc2ccco2)c2c1C(C(F)(F)F)(C(F)(F)F)N=C(c1ccco1)N2`, the inhibition was 58.8% (active).

In the case of `O=C(N/N=C\c1cc2c(cc1Cl)OCO2)c1ccc(Br)s1`, the inhibition was -3.59%.

Turning to `O=C(Nc1cccc2ccccc12)c1onc2c1CCCC2`, the inhibition was 80.7% (active).

In the case of `CCn1c(SCC(=O)Nc2ccc3c(c2)OCCO3)nnc1C(C)C`, the inhibition was 23.4%.

`CC(=O)N1C(=O)C2(Nc3ccccc3N2)c2ccccc21`: the inhibition is -7.58%.

On to `CCc1ccc(NC(=O)COC(=O)c2cccs2)cc1`, for which the inhibition was 51.4% (active).

In the case of `CCN(CC(=O)NCc1ccco1)S(=O)(=O)c1ccc(F)cc1`, the inhibition is -12.2%.

Regarding `COC(=O)c1[nH]c2ccccc2c1NC(=O)CN1CCCc2ccccc21`, the inhibition is 25.1%.

For `COCc1nnc(NC(=O)c2ccc3c(c2)OCO3)s1`, the inhibition was 59.3% (active).

On to `COc1ccc(NC(=O)N2CCC3(CC2)OCCO3)c(OC)c1`, for which the inhibition is 13.6%.

`CCN(CC)CCN1C(=O)C2C(C(=O)Nc3ccc(Br)cc3)C3C=CC2(O3)C1C(=O)NC1CCCCC1` (stereo unspecified): the inhibition is -12%.

With `COc1ccc(Oc2cn[nH]c2-c2ccc(OC)cc2O)cc1`, the inhibition was -5.45%.

For the compound `Cc1ccc(S(=O)(=O)CC(=O)NC(C)c2ccccc2)cc1` (stereo unspecified), the inhibition was -1.44%.

For `COc1c(O)cc2oc(-c3ccc(O)c(O)c3)cc(=O)c2c1O`, the inhibition was 69.1% (active) and 69% (active).

Take `COc1ccc(CCc2nc(-c3cccs3)no2)cc1`: the inhibition is 120% (active).

For the compound `COC(=O)c1cc(NC(=O)c2cccnc2)ccc1N1CCOCC1`, the inhibition is 26.8%.

Regarding `COc1ccc(NC(=O)C2CCC(CNC(=O)[C@@H]3Cc4ccccc4CN3)CC2)cc1` (stereo partly specified), the inhibition was 8.69%.

With `N[C@@H](Cc1ccccc1)C(=O)N1CCC(C(=O)NCC(=O)Nc2ccc(F)cc2)CC1`, the inhibition was 9.91%.

As to `CC[C@H](C)[C@H](NC(=O)[C@H](CCCNC(=N)N)NC(=O)[C@H](CCCNC(=N)N)NC(=O)[C@H](CC(C)C)NC(=O)[C@H](Cc1ccccc1)NC(=O)CNC(=O)CNC(=O)[C@@H](N)Cc1ccc(O)cc1)C(=O)N[C@@H](CCCNC(=N)N)C(=O)N1CCC[C@H]1C(=O)N[C@@H](CCCCN)C(=O)N[C@@H](CC(C)C)C(=O)N[C@@H](CCCCN)C(=O)N[C@@H](Cc1c[nH]c2ccccc12)C(=O)N[C@@H](CC(=O)O)C(=O)N[C@@H](CC(N)=O)C(=O)N[C@@H](CCC(N)=O)C(=O)O`, the inhibition is -7.4%.

Turning to `Cc1ccccc1Nc1nc(N)nc(CSc2ccccc2)n1`, the inhibition is 87.7% (active).

For the compound `CN(C(=O)c1ccccn1)c1nnc(-c2ccccn2)s1`, the inhibition is 115% (active).

Consider `CC(C)OCCCNC(=O)CN1C(=O)/C(=C/c2ccccc2F)Oc2ccccc21`, for which the inhibition is -4.44%.

As to `CC(=O)c1ccc(NC(=O)CSC(=S)N2CCCC2)cc1`, the inhibition is -2.78%.

As to `O=C(NCCCN1CCOCC1)c1ccc2c(c1)N(Cc1cccc(F)c1)C(=O)c1ccccc1S2`, the inhibition was -12.3%.

With `O=C(O)CCCCc1nc2ccccc2s1`, the inhibition is -9.29%.

For `CCOC(=O)c1sc(NC(=O)c2ccncc2)nc1C`, the inhibition is 11%.

For the compound `CCOC(=O)c1c(NC(=O)CSc2nccc(=O)[nH]2)sc(C)c1C`, the inhibition was -11.1%.

As for `Cc1ccc(S(=O)Cc2ccc(C(=O)N3CCN(C4CCCCC4)CC3)o2)cc1` (stereo unspecified), the inhibition was -3.36%.

For `Cc1ccc(NC(=O)C2CCN(S(=O)(=O)c3ccc4c(c3)NC(=O)CO4)CC2)cc1C`, the inhibition was -2.09%.

On to `COc1ccc(C(=O)NC(=S)Nc2ccc(Cl)cn2)cc1OC`, for which the inhibition is 4.19%.

Take `Cc1ccc(/C=N/NC(=O)Cn2nc(C)c(Br)c2C)o1`: the inhibition was -6.63%.

As to `O=C(Nc1cccnc1Cl)c1cc(-c2ccccc2O)on1`, the inhibition is 73.1% (active).

As for `O=C1OCCN1C(=O)[C@H]1[C@H](c2ccc(Cl)cc2)C(c2cccc(Cl)c2)=NN1c1ccc(Br)cc1`, the inhibition result is “inactive”.

`CC(C)=CCN1CCN(Cc2cc3ccccc3[nH]2)CC1CCO` (stereo unspecified): the inhibition was 1.5%.

For the compound `CCc1ccc(OCC(O)CN2CCN(CCO)CC2)cc1` (stereo unspecified), the inhibition was -8.28%.

As usually defined, the inhibition is the drop in the measured response relative to a control, in per cent.
